PubChem BioAssay AID1159580 (chemical genetic matrix, 2015)
Out of some 5,500 compounds screened, about 2,000 (36%) were called active. Another 18% or so got no clear call; they are omitted. Cut-off read from the data, not from the text of the source: active = normalized growth mostly below about 0.91 (no sharp cut-off); inconclusive = no clear call, values can overlap the other calls; inactive = mostly above about 0.92. Some of the results follow.

Assay: chemical genetic growth profiling, strain panel (AID 1159580);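 note: tested at 20 µM; growth read once vehicle control cultures reached saturation at 30 °C; 1 = growth at the plate median or of vehicle wells; lower values mean less growth of the strain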
Settings: growth OD

Measured: normalized growth

COC1=CC(=O)C[C@@H](C)[C@]12Oc1c(Cl)c(OC)cc(OC)c1C2=O
inactive: S. cerevisiae deletion strains, locus YJR075W, strain HOC1, active compounds read low 1.03 | S. cerevisiae deletion strains, locus YKL009W, strain mrt4, active compounds read low 1 | S. cerevisiae deletion strains, locus YKL068W, active compounds read low 0.986 | S. cerevisiae deletion strains, locus YKL085W, strain MDH1 (second series), active compounds read low 0.989 | S. cerevisiae deletion strains, locus YKL085W, strain MDH1, active compounds read low 0.989 | S. cerevisiae deletion strains, locus YKL160W, strain elf1, active compounds read low 1.02 | S. cerevisiae deletion strains, locus YKL190W, strain CNB1, active compounds read low 1 | S. cerevisiae deletion strains, locus YKR001C, strain vps1, active compounds read low 0.995 | S. cerevisiae deletion strains, locus YKR026C, strain gcn3, active compounds read low 0.979 | S. cerevisiae deletion strains, locus YKR091W, strain srl3, active compounds read low 0.989 | S. cerevisiae deletion strains, locus YLL001W, strain dnm1, active compounds read low 0.984 | S. cerevisiae deletion strains, locus YLL026W, active compounds read low 0.984 | S. cerevisiae deletion strains, locus YLL041C, strain sdh2, active compounds read low 0.996 | S. cerevisiae deletion strains, locus YLR027C, strain aat2, active compounds read low 0.993 | S. cerevisiae deletion strains, locus YLR039C, strain RIC1, active compounds read low 0.983 | S. cerevisiae deletion strains, locus YLR058C, strain SHM2, active compounds read low 0.996 | S. cerevisiae deletion strains, locus YLR102C, strain apc9, active compounds read low 1 | S. cerevisiae deletion strains, locus YLR113W, strain HOG1, active compounds read low 1 | S. cerevisiae deletion strains, locus YLR221C, strain rsa3, active compounds read low 0.956 | S. cerevisiae deletion strains, locus YLR258W, strain gsy2, active compounds read low 0.982 | S. cerevisiae deletion strains, locus YLR262C, strain YPT6 (second series), active compounds read low 0.967 | S. cerevisiae deletion strains, locus YLR262C, strain YPT6, active compounds read low 0.936 | S. cerevisiae deletion strains, locus YLR268W, strain sec22, active compounds read low 0.994 | S. cerevisiae deletion strains, locus YLR320W, strain mms22, active compounds read low 0.982 | S. cerevisiae deletion strains, locus YLR330W, strain CHS5, active compounds read low 0.994 | S. cerevisiae deletion strains, locus YLR342W, strain FKS1 (second series), active compounds read low 0.979 | S. cerevisiae deletion strains, locus YLR342W, strain FKS1, active compounds read low 0.972 | S. cerevisiae deletion strains, locus YLR357W, strain rsc2, active compounds read low 1.01 | S. cerevisiae deletion strains, locus YLR370C, strain arc18, active compounds read low 0.943 | S. cerevisiae deletion strains, locus YLR371W, strain rom2, active compounds read low 0.987 | S. cerevisiae deletion strains, locus YLR384C, strain iki3, active compounds read low 0.993 | S. cerevisiae deletion strains, locus YLR418C, strain cdc73, active compounds read low 0.987 | S. cerevisiae deletion strains, locus YML016C, strain PPZ1, active compounds read low 0.991 | S. cerevisiae deletion strains, locus YML032C, strain rad52, active compounds read low 0.986 | S. cerevisiae deletion strains, locus YML120C, strain ndi1, active compounds read low 0.951 | S. cerevisiae deletion strains, locus YML124C, strain tub3, active compounds read low 0.99 | S. cerevisiae deletion strains, locus YMR058W, strain fet3, active compounds read low 0.999 | S. cerevisiae deletion strains, locus YMR078C, strain ctf18, active compounds read low 0.987 | S. cerevisiae deletion strains, locus YMR125W, strain sto1, active compounds read low 0.988 | S. cerevisiae deletion strains, locus YMR129W, active compounds read low 0.983 | S. cerevisiae deletion strains, locus YMR205C, strain PFK2, active compounds read low 1.01 | S. cerevisiae deletion strains, locus YMR223W, strain ubp8, active compounds read low 0.988 | S. cerevisiae deletion strains, locus YMR231W, strain pep5, active compounds read low 0.991 | S. cerevisiae deletion strains, locus YMR263W, strain SAP30, active compounds read low 1.01 | S. cerevisiae deletion strains, locus YMR307W, strain GAS1, active compounds read low 0.847 | S. cerevisiae deletion strains, locus YNL067W, strain RPL9B, active compounds read low 1.04 | S. cerevisiae deletion strains, locus YNL071W, strain lat1, active compounds read low 0.992 | S. cerevisiae deletion strains, locus YNL128W, strain TEP1, active compounds read low 1 | S. cerevisiae deletion strains, locus YNL153C, strain GIM3, active compounds read low 1.04 | S. cerevisiae deletion strains, locus YNL183C, strain NPR1, active compounds read low 0.958 | S. cerevisiae deletion strains, locus YNL209W, strain ssb2, active compounds read low 0.984 | S. cerevisiae deletion strains, locus YNL233W, strain BNI4, active compounds read low 1.06 | S. cerevisiae deletion strains, locus YNL248C, strain rpa49, active compounds read low 1.05 | S. cerevisiae deletion strains, locus YNL250W, strain rad50, active compounds read low 1 | S. cerevisiae deletion strains, locus YNL271C, strain bni1, active compounds read low 0.99 | S. cerevisiae deletion strains, locus YNL298W, strain CLA4, active compounds read low 0.995 | S. cerevisiae deletion strains, locus YNL307C, strain MCK1, active compounds read low 1 | S. cerevisiae deletion strains, locus YNL322C, strain KRE1 (second series), active compounds read low 0.991 | S. cerevisiae deletion strains, locus YNL322C, strain KRE1, active compounds read low 1 | S. cerevisiae deletion strains, locus YNR049C, strain mso1, active compounds read low 0.98 | S. cerevisiae deletion strains, locus YNR052C, strain pop2, active compounds read low 0.999 | S. cerevisiae deletion strains, locus YOL006C, strain TOP1, active compounds read low 1.11 | S. cerevisiae deletion strains, locus YOL012C, strain htz1 0.916 | S. cerevisiae deletion strains, locus YOL147C, strain pex11, active compounds read low 0.993 | S. cerevisiae deletion strains, locus YOR001W, strain rrp6, active compounds read low 0.967 | S. cerevisiae deletion strains, locus YOR061W, strain CKA2, active compounds read low 0.968 | S. cerevisiae deletion strains, locus YOR069W, strain VPS5, active compounds read low 0.993 | S. cerevisiae deletion strains, locus YOR070C, strain gyp1, active compounds read low 0.977 | S. cerevisiae deletion strains, locus YOR080W, strain dia2, active compounds read low 0.982 | S. cerevisiae deletion strains, locus YOR083W, strain WHI5, active compounds read low 1.02 | S. cerevisiae deletion strains, locus YOR106W, strain vam3, active compounds read low 1 | S. cerevisiae deletion strains, locus YOR136W, strain idh2, active compounds read low 1 | S. cerevisiae deletion strains, locus YOR144C, strain elg1, active compounds read low 0.988 | S. cerevisiae deletion strains, locus YOR184W, strain ser1, active compounds read low 0.991 | S. cerevisiae deletion strains, locus YOR231W, strain MKK1, active compounds read low 1.01 | S. cerevisiae deletion strains, locus YOR265W, strain rbl2, active compounds read low 0.978 | S. cerevisiae deletion strains, locus YOR270C, strain vph1, active compounds read low 0.952 | S. cerevisiae deletion strains, locus YOR290C, strain snf2, active compounds read low 1.03 | S. cerevisiae deletion strains, locus YOR316C, strain cot1, active compounds read low 0.992 | S. cerevisiae deletion strains, locus YPL051W, strain arl3, active compounds read low 1.02 | S. cerevisiae deletion strains, locus YPL055C, strain LGE1, active compounds read low 0.985 | S. cerevisiae deletion strains, locus YPL078C, strain atp4, active compounds read low 1.03 | S. cerevisiae deletion strains, locus YPL106C, strain sse1, active compounds read low 0.964 | S. cerevisiae deletion strains, locus YPL240C, strain hsp82, active compounds read low 0.988 | S. cerevisiae deletion strains, locus YPL241C, strain CIN2, active compounds read low 0.992 | S. cerevisiae deletion strains, locus YPL256C, strain CLN2, active compounds read low 0.985 | S. cerevisiae deletion strains, locus YPR119W, strain clb2, active compounds read low 0.99 | S. cerevisiae deletion strains, locus YPR141C, strain kar3, active compounds read low 0.978 | S. cerevisiae deletion strains, locus YPR163C, strain tif3, active compounds read low 0.98 | S. cerevisiae deletion strains, locus YPR167C, strain met16, active compounds read low 0.99 | S. cerevisiae deletion strains, strain wtn01, active compounds read low 0.998 | S. cerevisiae strains, strain wild type, active compounds read low 0.988
